High-throughput results from PubChem BioAssay.
Most compounds without a hit are left out; they make up all but 9.2% or so of the library.
ELG1 repair inh: ELG1-dependent DNA repair inhibition | 330,000 tested, 2.3% active | AID 504467 | Potency, µM (highest dose often 46.1 µM), inactives show at the highest dose activity change, negative = inhibition, usual class: inhibitors | HEK293T ELG1-luciferase reporter, luminescence, 16 h; DNA damage induced by 5-fluorouridine; also: % is scaled to controls: 0 for no effect and ±100 for the full control effect; nearly all actives have a fitted effect of over 55% in size
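DMSO vehicle served as the neutral condition. Each well held 2,000 cells given 5-fluorouridine plus compound; after 16 hr at 37 °C/5% CO2, ONE-Glo was added and luciferase measured 30 min later.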
ELG1 genotox: inducers of genotoxicity in HEK293T ELG1-luciferase cells; Potency, µM (series often up to 46 µM), inactives show at the highest dose activity change, positive = activation, hits mostly activators; HEK293T ELG1-luciferase reporter, luminescence, 16 h; 330,000 tested, 1.3% active; AID 504466; also: % of control where 0% means no effect; nearly all actives have a fitted effect of over 60% in size
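16 hr compound incubation (37 °C, 5% CO2) of HEK293T cells carrying luciferase-tagged ELG1; luciferase then measured by ONE-Glo luminescence after 30 min at RT.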
Rab9 promoter act: activates the Rab9 promoter | Potency, µM (top dose mostly 9.22 µM), for inactives: top-dose activation, negative = inhibition, hits mostly activators | Huh7 Rab9 promoter-luciferase reporter, luminescence, 24 h | 320,000 tested, 2.8% active; also: % of control where 0% means no effect; nearly all actives have a fitted effect of over 60% in size
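Promoter activation is measured as luciferase luminescence in Huh7 cells stably transfected with a Rab9 promoter–luciferase construct, following 24 h compound exposure at 37 °C and 10 min reagent incubation at ambient temperature.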
SMN2 splice up: increases expression of the SMN2 splice variant | HEK293 SMN2-luciferase splicing reporter, luminescence, 30-36 h | Potency, µM (highest dose often 46.1 µM), for the others: top-dose activity change, positive = activation, hits mostly activators | 210,000 tested, 2.8% active; also: % of control where 0% means no effect; nearly all actives have a fitted effect of over 55% in size
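qHTS luciferase splicing reporter: luminescence rises when SMN2 exon 7 is included in transfected HEK293 cells. Compound exposure lasted 30-36 h at 37C, with 4.5 mM final sodium butyrate as control, followed by a ONE-Glo read.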
FLuc modulator: inhibits or activates purified firefly luciferase, miR-21 counter-screen | P08659 | purified FLuc, Km substrates, luminescence inhibition | Potency, µM (titrated, usually from 57.5 µM), inactives show at the highest dose activity change, negative = inhibition, hits mostly inhibitors | 360,000 tested, 6.9% active;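 also: plate controls were vehicle for no effect and reference inhibitor for full effect; nearly all actives have a fitted effect of over 55% in size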
Target sequence (P08659 whole entry, looked up): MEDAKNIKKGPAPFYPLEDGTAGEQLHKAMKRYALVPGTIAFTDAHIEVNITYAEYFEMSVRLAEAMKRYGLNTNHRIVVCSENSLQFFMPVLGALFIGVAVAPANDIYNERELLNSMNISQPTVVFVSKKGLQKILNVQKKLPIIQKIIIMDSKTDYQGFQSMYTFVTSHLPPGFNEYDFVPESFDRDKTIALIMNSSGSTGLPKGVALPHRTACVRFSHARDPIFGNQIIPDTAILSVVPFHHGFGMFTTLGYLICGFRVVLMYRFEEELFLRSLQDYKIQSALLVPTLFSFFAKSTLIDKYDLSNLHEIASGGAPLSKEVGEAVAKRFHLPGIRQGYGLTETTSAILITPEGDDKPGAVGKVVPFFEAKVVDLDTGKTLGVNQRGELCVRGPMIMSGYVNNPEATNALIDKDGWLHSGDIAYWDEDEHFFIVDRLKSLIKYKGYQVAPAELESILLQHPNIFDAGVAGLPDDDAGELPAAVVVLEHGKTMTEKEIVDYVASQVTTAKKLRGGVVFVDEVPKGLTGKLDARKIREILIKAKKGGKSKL
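Purified P. pyralis luciferase, 10 nM final, with Km-level 10 uM D-luciferin and 10 uM ATP in 50 mM Tris acetate pH 7.5, 10 mM Mg acetate, 0.01% Tween-20, 0.05% BSA; 6-point qHTS titration about 60 µM downward; luminescence read.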
NPC1 promoter act: activators of NPC1 promoter; Potency, µM (top dose mostly 9.22 µM), inactives show at the top dose activation, hits mostly activators; 320,000 tested, 2.4% active; Huh7 NPC1 promoter luciferase reporter, 24 h; also: % of control where 0% means no effect; nearly all actives have a fitted effect of over 60% in size
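Huh7 cells stably carrying NPC1 promoter–luciferase, plated in Opti-MEM with 10% FBS for 2 h, were exposed to compound in DMSO for 24 h at 37 °C; luciferase reagent was added for 10 min and luminescence read.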
The depositor's hits bear a star; u = inconclusive; x = not tested or not shown; [ ] = dose if it differs, or a comment. Calls follow the shape of the dose curve; as a rule, active = well fitted curve in the direction sought with a large enough effect; inconclusive = small, poorly fitted or top-dose-only effect, or another doubt; inactive = no such curve, though single readings can be large; an effect the other way counts as inactive or inconclusive. Potency is read from the fitted curve at half-maximal effect.

SMILES	ELG1 repair inh	ELG1 genotox	Rab9 promoter act	SMN2 splice up	FLuc modulator	NPC1 promoter act
N#C/C(=C\c1c(N(Cc2ccccc2)Cc2ccccc2)nc2ccccn2c1=O)C(N)=O	16.4µM*	-0.9%	-2.9%	-9.5%	0.0%	1.6%
CC(C)Cc1cc(C(=O)N2CCCC(CO)(Cc3ccc(F)cc3F)C2)n[nH]1 (centres undefined)	-1.1%	0.0%[9.26 µM]	2.6%	x	-1.8%	1.1%
COc1cccc(OCc2cc(C(=O)N3CCN(c4ccccc4O)CC3)no2)c1	u	u	3.16µM*	x	12µM*	2.82µM*
O=C(N/N=C/C(Br)=C/c1ccccc1)c1cccnc1	32.2%	u	12.3%	x	13.5µM*	0.8%
Cc1ccc(NC(=O)c2ccc3ncsc3c2)cc1S(=O)(=O)N(C)C	u	u	0.355µM*	x	2.13µM*	0.355µM*
CC1CCCCN1C(=O)c1cc(-c2ccc(Cl)c(Cl)c2)on1 (centres undefined)	u	u	2.51µM*	u	12µM*	3.98µM*
Cc1ccc(C(=O)N2CCN(c3ccccc3F)CC2)cc1NC(=O)c1nsc2ccccc12	x	x	x	x	-12.9%	x
Cc1ccc(CNC(=O)c2ccc(Cn3c(SCc4ccc(F)cc4)nc4cccnc43)cc2)o1	x	x	x	0.3%	3.79µM*	x
O=C(Nc1ccc2c(c1)OCCO2)c1c(F)c(F)c(F)c(F)c1F	-1.4%	0.9%	5.4%	-4.4%	1.5%	-0.8%
O=C1C=C(c2ccc3c(c2)oc2ccccc23)C[C@@H](c2ccc(Cl)cc2)C1	0.9%	-0.3%	-3.3%	x	1.8%	-2.7%
Cc1cc(C=C2C(=O)CCCC2=O)c(C)n1-c1ccccc1	22.9%	1.8%	-0.1%	4.4%	16.9µM*	1.0%
CCc1ccc(OCC(=O)N/N=C(\C)c2ccc(-n3ccnc3)cc2)cc1	-10.7%	8.6%	17.9%	x	1.35µM*	14.6%
CCN(CC)S(=O)(=O)c1ccc(N2CCOCC2)c(NC(=O)COc2ccc(C#N)cc2)c1	0.0%	-7.0%	-3.4%	x	15.1µM*	-5.3%
Cc1ccc(CC(=O)c2ccc(Cl)cc2)cc1	u	u	u	x	4.78µM*	u
c1csc(-c2nnc(-c3ccc(N4CCOCC4)cc3)o2)c1	u	1.3µM*	0.631µM*	1.26µM*	1.2µM*	0.355µM*
NNc1nc2ccccc2c(=O)n1Cc1ccccc1	u	10.9%	u	x	u	25.7%
O=C(NCCc1ccc(F)cc1)c1cccs1	u	u	2.51µM*	15.8µM*	12µM*	2.82µM*
COc1cccc(C(=O)Nc2nnc(SCC(=O)Nc3ccc(NC(C)=O)cc3)s2)c1	u	u	3.55µM*	x	0.477µM*	2.82µM*
CCCCn1c(SCC(=O)NCc2ccco2)nc2ccccc2c1=O	-3.5%	-2.0%	1.2%	-13.9%	-0.2%	0.8%
O=C(CSc1ccc(Cl)cc1)c1ccco1	u	20.4%	8.2%	12.6%	u	-0.5%
CCN(CC)S(=O)(=O)c1cccc(-c2nnc(-c3ccc(C)cc3)o2)c1	u	6.6%	11.3%	-12.0%	-7.5%	10.4%
CCOC(=O)c1c(NC(=O)CCN2CCOCC2)sc(C)c1-c1ccccc1	20.6µM*	-11.2%	-7.8%	x	2.1%	-0.9%
C=CC[C@@H](CC(=O)N[C@@H](CO)Cc1ccccc1)C(=O)N[C@@H](COC(=O)[C@@H](CC=C)Cc1ccc(F)cc1)Cc1c[nH]c2ccccc12	0.8%	-0.7%	x	x	x	x
CCn1ccc(C(=O)Nc2cccc(Cl)c2)n1	u	u	1.41µM*	12.6µM*	10.7µM*	3.55µM*
CCOc1cccc(OCCCn2c(-c3ccc(Br)cc3)nc3ccccc3c2=O)c1	x	x	x	-7.1%	-7.3%	x
SMILES	ELG1 repair inh	ELG1 genotox	Rab9 promoter act	SMN2 splice up	FLuc modulator	NPC1 promoter act
O=C(c1cc2ccccc2oc1=O)N(Cc1cccc(Cl)c1)C1CCS(=O)(=O)C1 (centres undefined)	x	x	x	2.8%	0.0%	x
CC1CN(c2nc3ccccn3c(=O)c2/C=C(\C#N)C(N)=O)CC(C)O1 (centres undefined)	-1.7%	-0.5%	13.2%	x	-0.3%	2.1%
Cc1cc2nc(/C=C/c3cccnc3)[nH]c2cc1C	u	2.31µM*	u	x	2.39µM*	u
Cc1c(Br)c(O)c(Br)c2sc(=O)oc12	-15.6%	-3.5%	4.1%	x	-15.1%	-2.3%
COc1ccccc1CNc1cc(C)nc2nc(-c3ccc(C)cc3)nn12	x	x	x	x	6.01µM*	x
CN(C)/N=C/c1ccc(N2CCOCC2)cc1	u	4.2%	2.51µM*	u	16.9µM*	u
Cc1occc1C(=O)N/N=C/c1c[nH]c2ccccc12	u	u	u	4.6%	13.5µM*	u
Cc1nn(-c2ccc(N3CCCCC3)nn2)c(C)c1CCC(=O)Nc1cc(F)ccc1F	0.4%	3.3%	u	x	4.78µM*	u
Nc1ccc2nc(-c3cccnc3)[nH]c2c1	21.8%	5.4%	-1.0%	3.2%	u	-2.2%
O=C(Nc1ccc(OC(F)(F)F)cc1)c1n[nH]c(Cn2cncn2)n1	2.1%	2.5%	0.1%	2.7%	12µM*	-2.0%
CC1(C)Cc2c(sc3nc4n(c(=O)c23)CCC4)CO1	17.1%	-1.4%	18.0%	-9.6%	-0.4%	-0.6%
NS(=O)(=O)c1ccc(N/C=C\C(=O)c2ccncc2)cc1	u	1.7%	-2.4%	x	-11.5%	9.0%
Cc1cccc(N2CCN(C(=O)Cn3cnc4c3c(=O)n(C)c(=O)n4C)CC2)c1C	20.6µM*	-5.2%	-5.4%	-29.7%	-2.0%	-5.8%
N/C(=N\OC(=O)c1cccc(Br)c1)c1ccccc1	u	u	2.1%	u	0.849µM*	18.6%
COc1ccc(-c2cc(C(=O)N3CCN(c4ccccn4)CC3)c3ccccc3n2)cc1	u	-1.0%	2.82µM*	x	0.675µM*	u
COc1ccccc1NC(=O)OC(C)c1ccc(Cl)cc1 (centres undefined)	-3.6%	1.3%	19.3%	x	-2.0%	4.0%
O=C(N/N=C/c1c[nH]c2ccccc12)c1ccccc1Cl	u	-0.1%	-2.2%[1.84 µM]	x	u	4.9%
Cc1ccc(C(=O)OCC(=O)N2CCc3ccccc32)cc1	u	9.2%	u	-18.5%	6.01µM*	u
CCN(CC)S(=O)(=O)c1cc(NC(=O)C(C)N2CCN(c3ccccn3)CC2)ccc1C (centres undefined)	20.6µM*	-13.8%	-2.5%	-27.7%	-2.1%	-0.1%
O=C(Nc1ccccc1)Nc1ccc(F)c([N+](=O)[O-])c1	-10.9%	-5.6%	-4.5%	-46.9%	16.9µM*	-2.5%
Cc1ccccc1OCC(=O)NNC(=S)NC(=O)c1ccccc1[N+](=O)[O-]	-5.3%	-4.0%	-1.3%	-15.4%	-12.9%	0.5%
Cc1ccc2c(c1)c1c(c(=O)n(-c3cccc(Cl)c3)c(=O)n1CC(=O)NCCC1=CCCCC1)n2C	x	x	x	-0.1%	1.0%	x
Cc1ccc2c(c1)c(=O)c(C(=O)c1ccccc1)cn2Cc1ccccc1F	x	x	x	-2.2%	-7.8%	x
COc1cccc(N2CC(C(=O)Nc3nnc(SCC(=O)Nc4ccc(NC(C)=O)cc4)s3)CC2=O)c1 (centres undefined)	1.1%	1.8%	-1.5%	x	-15.6%	-0.2%
